# PubChem BioAssay (NCI)
# Values joined by “and” are separate entries in the source; they are usually repeats but may differ in a detail not shown here. Equal entries are not always repeated. The panel holds about 83,000 compounds, 20% with a hit somewhere; the sample as a whole holds those more often.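 Activity criterion: percent growth below 10, measured after cells in 96-well plates were exposed to a single compound concentration for 48 hours.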 Active and inactive are the calls of the source.
# System: CCRF-CEM leukemia
# Assay: NCI-60 one-dose screen, 48 h (100 = growth as untreated, 0 = no growth, -100 = all killed)
# Conditions: 10 µM
# Protocol: Growth inhibition of the CCRF-CEM human tumor cell line is measured as a screen for anti-cancer activity. Cells are grown in 96 well plates and exposed to the test compound for 48 hours. Compounds are tested at a single concentration, which is 10^-5 M for most compounds. The reported endpoint is percent growth (GI% or GIPRCNT), where numbers from 0 - 100% represent growth inhibition, and numbers from -100% - 0 represent cell death. For example, a value of 40 represents 60% growth inhibition. A value of 0 means no net growth occurred over the course of the experiment. A value of -40 indicates 40% of cells at the beginning of the experiment died by the end of the experiment. A value of -100 means all cells are dead at the end of the experiment.
# NCI-60 Human Tumor Cell Lines Screen was performed using the standard one-dose NCI protocol, which is described in more detail at https://dtp.cancer.gov/discovery_development/nci-60/default.htm.
# Compounds with GIPRCNT values below 10 were considered active. Activity score was based on GIPRCNT using the following formula: […]
# Score is 0 for GIPRCNT values of 100 or above, 50 for GIPRCNT values of 0, and 100 for GIPRCNT values of -100.
row,SMILES,growth
1,S=C(SSC(=S)N1CCCCC1)N1CCCCC1,91.1% (inactive)

# Same assay, conditions: 10 µM unless noted
row,SMILES,growth
1,Cc1c(N)nc([C@H](CC(N)=O)NC[C@H](N)C(N)=O)nc1C(=O)N[C@H](C(=O)N[C@H](C)[C@@H](O)[C@H](C)C(=O)N[C@H](C(=O)NCCc1nc(-c2nc(C(=O)NCCC[S+](C)C)cs2)cs1)[C@@H](C)O)C(OC1OC(CO)C(O)C(O)C1OC1OC(CO)C(O)C(OC(N)=O)C1O)c1cnc[nH]1 (some centres undefined),51.6% [2.5 µM] (inactive)
2,CCC(=O)OC1CCn2c1nc1c2C(=O)C(C)=C(N2CC2)C1=O (centres undefined),70.4% (inactive)
3,CO[C@H](/C(C)=C/C=C/C(C)=C/c1coc(C)n1)[C@H](C)[C@H]1C[C@@H](O)[C@@]2(C)O[C@H]2/C=C/[C@@H](C)[C@@H]2C[C@@H](CC(=O)O2)C[C@H]2O[C@@H]2C(=O)O1,-3.89% (active)
4,CN1CCN(c2ccc([N+](=O)[O-])c3no[n+]([O-])c23)CC1,-30.6% (active)
5,Cc1ccc(C(=O)OC(C(=O)O)C(OC(=O)c2ccc(C)cc2)C(=O)O)cc1 (centres undefined) (tested in a mixture with another compound),23% (inactive)
6,C[C@H]1CCC/C=C/[C@@H]2C[C@H](O)C[C@H]2[C@H](O)/C=C/C(=O)O1,7.53% (active)
7,C[C@]12CC[C@H](O)CC1=CC[C@@H]1[C@@H]2CC[C@]2(C)C(=O)CC[C@@H]12,76.3% (inactive)
8,Oc1cccc2cccnc12,48.8% (inactive) and 99.2% (inactive) and 96% (inactive)
9,CC1=C(CO)C2=C(C)C3(CC3)[C@@](C)(O)C(=O)C2=C1,28.6% (inactive)
10,COC1=C(C)C(=O)C2=C(C1=O)C(CO)N1C(C#N)C3CC4C(C1C2N1CCOC41)N3C (centres undefined),-37.8% (active)
11,COc1ccc(OC)c(/C=C/[N+](=O)[O-])c1,8.78% (active)
12,CC[C@@]1(O)C[C@H](OC2CC(N(C)C)C(O)C(C)O2)c2c(O)c3c(c(O)c2[C@H]1OC1CC(N(C)C)C(O)C(C)O1)C(=O)c1cccc(O)c1C3=O (some centres undefined),-37.7% (active)
13,COc1ccccc1/C=C(/C)[N+](=O)[O-],8.42% (active) and 99.5% (inactive)
14,COc1cccc2c1cc([N+](=O)[O-])c1c(C(=O)O)cc3c(c12)OCO3,45.8% (inactive) and 77.6% (inactive)
15,CC[n+]1c(-c2ccccc2)c2cc(N)ccc2c2ccc(N)cc21,27.5% (inactive)
16,CC[C@](O)(C(=O)O)c1cc2n(c(=O)c1CO)Cc1cc3ccccc3nc1-2,-24.5% (active)
17,CC[C@@]1(O)C[C@H](OC2CC(N(C)C)C(OC3CC(O)C(OC4CCC(=O)C(C)O4)C(C)O3)C(C)O2)c2c(cc3c(c2O)C(=O)c2c(O)ccc(O)c2C3=O)[C@H]1C(=O)OC (some centres undefined),4.1% (active)
18,O=C1c2ccccc2C(=O)C(Cl)C1Cl (centres undefined),-20.8% (active)
19,CCCCCCCCCCCC1CCCC(C)N1 (centres undefined),16.5% (inactive)
20,CC(=O)O[C@H]1C[C@@H]2OC3C=C(C)CCC3(C)[C@@]1(C)[C@@]21CO1 (some centres undefined),2.26% (active)
21,CCOC(=O)C(NC(=O)C(Cc1ccc(N(CCCl)CCCl)cc1)NC(C)=O)C(C)C (centres undefined),71.7% (inactive)
22,Cc1cc(N=Nc2ccccc2C)ccc1N,4.33% (active)
23,CC[C@@]1(O)C(=O)OCc2c1cc1n(c2=O)Cc2cc3ccccc3nc2-1,-28.1% (active)
24,Oc1cc[c]([Hg][Cl])cc1,55.2% (inactive)
25,CC1=C2C(=O)[C@H]3[C@@H](CC=C4C[C@@H](O)CC[C@@]43C)[C@@H]2CC[C@]12O[C@@H]1C[C@H](C)CN[C@H]1[C@H]2C,89.5% (inactive)
26,CCC1(O)CC(OC2CC(N(C)C)C(OC3CC4OC5CC(=O)C(C)OC5OC4C(C)O3)C(C)O2)c2c(cc3c(c2O)C(=O)c2c(O)ccc(O)c2C3=O)C1C(=O)OC (centres undefined),-31.2% (active)
27,COC1CC(CC2CCC(C)C(C(C)C(=O)O)O2)OC2(OC(C)(C3CCC(C)(C4OC(C5OC(O)(CO)C(C)CC5C)CC4C)O3)CC2C)C1C (centres undefined),-27.1% (active)

# Same assay, conditions: 100 µM
row,SMILES,growth
1,S=C(SSC(=S)N1CCCCC1)N1CCCCC1,-38.1% (active)
